# This is a sample that favours compounds with a hit; in the whole collection about 3.3% have one here.
# NOD2-RIPK2 inh: blocks binding of human NOD2 to RIPK2. O43353. CHO BLA complementation NOD2-RIPK2, CCF4 ratio. inhibition, % at 4.98 µM. actives 0.38% (n = 360,000). AID 624267; in the data active means inhibition above about 21%;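 further: 0% = vehicle only and 100% = reference blocker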
# rCAG RNA binder: r(CAG) repeat RNA binding; inhibition, % at 3 µM; TO-PRO-1 dye displacement fluorescence; actives 1.3% (n = 370,000);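 active means inhibition above the plate cutoff, the mean of all test compounds on that plate plus 3 SD, cut at about 35% in these data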;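 further: 0% = DMSO alone and 100% = 100 µM mitoxantrone as full dye displacement; higher means more dye released from RNA so lower well fluorescence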
# TLR9-MyD88 block: TLR9-MyD88 interaction inhibition; inhibition, % at 4.98 µM; Q9NR96+Q99836; AID 504734; actives 0.21% (n = 340,000); CHO BLA complementation TLR9-MyD88, CCF4 FRET ratio;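 active means inhibition above the mean over all tested compounds plus 3 SD, cut at about 21% in these data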;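 further: 0% = DMSO only wells and 100% = clavulanate BLA inhibitor control wells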
# TLR4 MyD88 comp: TLR4-MyD88 interaction inhibition in cells. inhibition, % at 8.4 µM. AID 861. O00206+Q99836. actives 0.18% (n = 200,000). HeLa CL3-4 TLR4/MyD88 BLA complementation, FRET ratio; in the data active means inhibition above about 25%;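 further: 0% = vehicle and 100% = reference inhibitor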
# Target sequence (O00206 whole entry, looked up): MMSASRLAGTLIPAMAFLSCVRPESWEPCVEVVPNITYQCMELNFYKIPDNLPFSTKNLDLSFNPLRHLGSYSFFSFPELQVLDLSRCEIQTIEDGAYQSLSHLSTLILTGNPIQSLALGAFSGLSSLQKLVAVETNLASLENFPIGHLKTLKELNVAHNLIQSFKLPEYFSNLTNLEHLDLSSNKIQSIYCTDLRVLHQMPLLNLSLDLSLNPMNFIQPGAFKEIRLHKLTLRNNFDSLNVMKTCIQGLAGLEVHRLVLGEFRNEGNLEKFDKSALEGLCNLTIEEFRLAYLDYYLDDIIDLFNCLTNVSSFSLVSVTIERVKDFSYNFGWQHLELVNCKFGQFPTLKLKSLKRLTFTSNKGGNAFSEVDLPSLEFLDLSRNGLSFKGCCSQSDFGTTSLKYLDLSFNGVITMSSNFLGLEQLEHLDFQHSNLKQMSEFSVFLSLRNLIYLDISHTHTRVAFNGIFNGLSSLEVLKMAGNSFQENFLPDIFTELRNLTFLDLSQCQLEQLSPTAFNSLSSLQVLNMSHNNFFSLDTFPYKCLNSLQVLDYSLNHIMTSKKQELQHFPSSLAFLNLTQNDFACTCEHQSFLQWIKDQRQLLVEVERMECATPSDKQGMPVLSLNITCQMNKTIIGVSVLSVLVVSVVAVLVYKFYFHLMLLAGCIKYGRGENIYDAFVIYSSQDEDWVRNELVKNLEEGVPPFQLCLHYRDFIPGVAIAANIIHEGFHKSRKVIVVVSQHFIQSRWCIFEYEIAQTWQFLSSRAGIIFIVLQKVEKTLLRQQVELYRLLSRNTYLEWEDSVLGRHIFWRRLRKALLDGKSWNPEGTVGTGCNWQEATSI
# Target sequence (Q99836 whole entry, looked up): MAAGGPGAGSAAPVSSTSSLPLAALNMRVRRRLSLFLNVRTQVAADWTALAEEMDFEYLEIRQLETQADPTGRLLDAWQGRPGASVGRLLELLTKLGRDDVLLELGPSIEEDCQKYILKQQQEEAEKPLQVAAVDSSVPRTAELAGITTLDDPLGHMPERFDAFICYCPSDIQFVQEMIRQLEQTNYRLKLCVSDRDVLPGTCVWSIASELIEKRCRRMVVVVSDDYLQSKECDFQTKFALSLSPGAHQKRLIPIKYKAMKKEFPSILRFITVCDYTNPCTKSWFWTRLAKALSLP
# ABHD5 PLIN5 PPI: inhibitors of human ABHD5-perilipin-5 interaction; Split G. princeps luciferase complementation, luminescence, 4 h; inhibition, % at 4 µM; actives 0.78% (n = 360,000); Q00G26+Q8WTS1; AID 602281;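 active means inhibition above the mean inhibition across every tested compound plus 3 SD, cut at about 22% in these data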;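 further: 0% = DMSO only wells and the 100% control is not disclosed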
# PRMT1 FP inh: blocks human protein arginine methyltransferase 1. actives 1.3% (n = 370,000). Q99873. recombinant PRMT1, activity-based probe fluorescence polarization. inhibition, % at 2.79 µM;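 active means inhibition above about 21% made by adding two undisclosed values, limit read from the data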
# Starred values were filed as active, the others as inactive; · = no result given.
SMILES,NOD2-RIPK2 inh,rCAG RNA binder,TLR9-MyD88 block,TLR4 MyD88 comp,ABHD5 PLIN5 PPI,PRMT1 FP inh
O=C(CSc1nncn1-c1ccccn1)Nc1cccc(Cl)c1,-4.2,3.3,-8.8,0.2,3.1,5.3
COc1ccccc1C(=O)Nc1c(C(=O)N(CCN(C)C)Cc2ccco2)oc2ccccc12,-3.0,-2.1,2.3,·,22.5*,1.6
Cc1cccc(OCCCC(=O)Nc2ccc(S(=O)(=O)Nc3onc(C)c3C)cc2)c1,-1.0,48.3*,-5.9,-5.5,-1.2,0.0
Cc1ccc(C23CC4CC(CC(NC(=O)NCCN(C)C)(C4)C2)C3)cc1,1.2,6.7,-2.2,-2.5,14.3,-1.0
CCc1cccc(C)c1NC(=O)c1cccc(N(C)C)c1,7.4,4.0,8.2,6.5,-6.0,23.3*
CCc1cc(C(=O)N/N=C/c2ccc(O)cc2)c2ccccc2n1,1.2,0.9,-13.2,·,22.7*,3.0
COc1ccc(C(=O)CCN2CCCC(C)C2)cc1 (configuration not stated),4.3,3.0,-0.3,·,5.3,24.6*
CCOc1ccccc1CN1CCC(n2nccc2NC(=O)C2CCCC2)CC1,-8.4,-7.2,1.1,·,1.4,1.0
CCc1ccc(OCCn2cccn2)cc1,-0.4,-1.9,4.7,-8.5,-3.0,-0.7
Cc1cc(-n2c(C)cc(C(=O)CSc3ccc4c(c3)OCCO4)c2C)no1,-1.1,0.8,-2.5,-5.2,-19.7,22.3*
O=C(O)CCCNC(=O)CCCn1nnc2ccccc2c1=O,-0.9,2.7,5.7,·,-0.2,2.8
COc1cc(/C=C/C(=O)c2ccc(NS(=O)(=O)c3ccc(C)cc3)cc2)ccc1OC(F)F,-5.6,19.1,3.5,1.3,22.2*,-0.6
CCOc1cc(/C=C2\SC(=N)N(c3nonc3N)C2=O)ccc1OCCN1CCOCC1,-5.0,40.1*,2.2,-1.4,7.0,2.5
CC(=O)O[C@@H]1[C@@]2(C)O[C@H]2CC[C@]23O[C@H]2[C@H](OC3=O)C2=C(C)C(=O)O[C@@]21O,-6.4,5.0,-8.5,-4.8,23.0*,1.1
CC(CC(=O)NC1CCCCC1)S(=O)(=O)c1ccc2c(c1)NC(=O)CO2 (configuration not stated),-1.0,-0.1,5.9,·,-6.9,1.1
Cc1ccc(S(=O)(=O)NC(Cc2ccccc2)C(=O)NN)cc1 (configuration not stated),-0.1,4.4,3.5,·,-6.1,1.9
C=CCS(=O)(=O)N1CCC(CCOc2ccccc2)(C(=O)OCC)CC1,-3.5,-11.2,-6.5,-7.2,0.8,-2.1
CCOC(=O)N1CCN(CCC(=O)c2ccc(OC)cc2)CC1,-4.1,-3.4,5.7,2.5,1.8,21.4*
COC(=O)c1ccc(Nc2c([N+](=O)[O-])ccc3nonc23)cc1,-3.1,-0.4,3.4,·,-3.5,0.8
S=C(Nc1ccccc1)N1CCC(Cc2ccccc2)CC1,1.7,-5.9,2.2,·,-6.7,-1.6
N=c1c2c(ncn1Cc1ccco1)Oc1c(ccc3ccccc13)C2c1ccccc1 (configuration not stated),-6.5,13.8,-0.9,-16.1,-1.4,2.7
COc1ccc(-c2cc(C(=O)Nc3ccc(S(=O)(=O)Nc4onc(C)c4C)cc3)c3ccccc3n2)cc1,-6.7,74.5*,3.1,·,7.8,-1.5
O=[N+]([O-])c1ccc(Nc2nc(NCCO)nc(N3CCCC3)n2)cc1,-4.9,9.5,0.6,-0.6,3.9,3.6
CCCCNC(=O)C[C@H]1C[C@@]2(C(=O)OC)C(=C[C@H](C(C)C)O[C@@H]2C2CC2)N(Cc2ccc(Cl)cc2Cl)C1=O,·,1.2,·,·,·,1.1
C=CCn1c(SCC(=O)Nc2ccccc2OCC)nnc1-c1ccc(C(C)(C)C)cc1,·,0.3,·,·,·,0.9
SMILES,NOD2-RIPK2 inh,rCAG RNA binder,TLR9-MyD88 block,TLR4 MyD88 comp,ABHD5 PLIN5 PPI,PRMT1 FP inh
O=C(COc1ccccc1C(=O)O)Nc1ccc(SC(F)F)cc1,1.4,6.0,2.1,25.0*,-1.4,0.8
Cc1noc(NS(=O)(=O)c2ccc(NC(=O)c3cc(F)c(F)c(F)c3F)cc2)c1C,6.0,18.1,-3.5,·,1.7,0.7
Cc1cccc(Cn2c(=O)n(-c3ccc(CC(=O)NCc4ccco4)cc3)c(=O)c3sccc32)c1,-15.2,3.9,-6.3,3.0,-1.1,-1.7
N#Cc1cc(-c2ccccc2)nn1-c1ccccc1,5.1,-0.5,2.5,1.4,1.7,22.9*
CN(C)c1ccc(N=C/C=C2\N(C)c3ccccc3C2(C)C)cc1,0.4,15.0,-15.5,8.0,5.2,23.5*
O=C(Nc1ccccc1SC(=O)c1ccccc1)c1ccccc1,-8.0,4.1,-9.4,·,-7.4,93.5*
O=C(O)CC(SCC(=O)Nc1ccc(Cl)c(S(=O)(=O)N2CCOCC2)c1)C(=O)O (configuration not stated),-1.2,2.2,4.2,·,-10.0,42.6*
CCC(C)N1C(=O)CCC1C(=O)O (configuration not stated),2.0,1.5,5.9,4.3,7.6,-0.3
COc1ccc(N2C3=C(CC4=C2CC(C)(C)CC4=O)C(=O)CC(C)(C)C3)cc1,0.1,-1.3,4.2,-3.4,9.6,22.8*
O=C1/C(=C/c2ccc(N3CCOCC3)o2)SC(=Nc2ccccc2)N1CCc1c[nH]c2ccccc12,47.4*,·,14.4,13.5,76.7*,·
COc1cccc(N2CCN(c3ncnc4c3[nH]c3ccccc34)CC2C)c1 (configuration not stated),·,3.0,·,11.7,·,-0.7
CCN(CC)S(=O)(=O)c1nnc(NC(=O)c2ccco2)s1,0.0,6.9,3.2,·,-0.2,2.5
C=CCc1cccc(/C=N/c2ncccc2O)c1O,-8.8,3.0,-4.3,-1.1,-27.6,21.8*
CC(=O)Nc1ccc(S(=O)(=O)NCCC(=O)NNC(=O)c2ccccc2O)cc1,-3.3,0.7,-14.6,·,4.8,-1.4
COc1ccccc1C1=NNC(=Nc2cccc(S(=O)(=O)N(C)C)c2)SC1,0.2,17.1,2.2,-2.3,-21.9,22.1*
CCN1C(N(C)C)=NC[C@@H]1Cc1ccccc1,-2.8,1.4,-3.6,·,2.1,-1.1
CC(C)C(OC(=O)c1cccs1)C(=O)NCc1ccccc1 (configuration not stated),5.2,-3.6,7.4,-8.2,-5.7,-0.9
CC12CCC(=O)N1C(C(=O)Nc1nnc(SCc3ccccc3F)s1)CS2 (configuration not stated),8.3,6.7,-5.2,·,-2.8,0.7
O=C1NC(=O)C2(CCCCC2C2CCCCC2)N1 (configuration not stated),-0.8,-1.2,-4.0,·,-1.6,0.3
O=C(NCc1ccccc1)C1Cc2c(-c3ccc4c(c3)OCO4)ccnc2O1 (configuration not stated),13.9,0.3,·,·,8.9,3.0
NS(=O)(=O)c1cc(C(=O)OC2CCOC2=O)ccc1Cl (configuration not stated),-14.8,0.9,0.4,·,-3.3,-1.9

# Screening results as filed in PubChem.
